From PubChem BioAssay (NCI)
The panel holds about 83,000 compounds, 20% with a hit somewhere; the sample as a whole holds those more often.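 Results are percent growth after 48 hours of single-concentration exposure. 100 means growth as in untreated cells, lower positive values show inhibition; negative values down to -100 show cell death.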 A number with no mark means an inactive call. Calls of active or inactive are those of the source.

Test system: BT-549 breast
Assay: NCI-60 one-dose screen, 48 h (100 = growth as untreated, 0 = no growth, -100 = all killed)
Conditions: 10 µM
Experimental: Growth inhibition of the BT-549 human tumor cell line is measured as a screen for anti-cancer activity. Cells are grown in 96 well plates and exposed to the test compound for 48 hours. Compounds are tested at a single concentration, which is 10^-5 M for most compounds. The reported endpoint is percent growth (GI% or GIPRCNT), where numbers from 0 - 100% represent growth inhibition, and numbers from -100% - 0 represent cell death. For example, a value of 40 represents 60% growth inhibition. A value of 0 means no net growth occurred over the course of the experiment. A value of -40 indicates 40% of cells at the beginning of the experiment died by the end of the experiment. A value of -100 means all cells are dead at the end of the experiment.
NCI-60 Human Tumor Cell Lines Screen was performed using the standard one-dose NCI protocol, which is described in more detail at https://dtp.cancer.gov/discovery_development/nci-60/default.htm.
Compounds with GIPRCNT values below 10 were considered active. Activity score was based on GIPRCNT using the following formula: […]
Score is 0 for GIPRCNT values of 100 or above, 50 for GIPRCNT values of 0, and 100 for GIPRCNT values of -100.

SMILES | growth
COc1ccccc1[C@H]1C(C(=O)c2ccc(O)cc2)C2(N[C@@H]1c1ccccc1)C(=O)Nc1ccc(Br)cc12 (stereo not given in full) | 54%
CC1(C)CC[C@]2(C(=O)Nc3ccccc3)CC[C@]3(C)C(=CC[C@@H]4[C@@]5(C)CC[C@H](N)C(C)(C)[C@@H]5CC[C@]43C)[C@H]2C1 | 113%
COc1ccc(N(C)c2cc(C#N)nc3ccccc23)cc1/C=C/C(=O)NO | -49.4% (active)
CCOC(=O)N/C(=C1/OCCN1C)[P+](c1ccccc1)(c1ccccc1)c1ccccc1 | 75.4%
COc1ccc(C(C)=C(c2ccc(OCCCN(C)C)cc2)c2ccc(OCCCN(C)C)cc2)cc1 | -78.4% (active)
CN1CCN(c2ccc(C(=O)/C=C/c3ccc(C#N)cc3)cc2)CC1 | 91.1%
O=C1NC(=NC23CC4CC(CC(C4)C2)C3)N/C1=C\c1ccc2ncccc2n1 | -81.3% (active)
COc1ccc2[nH]c(O)c(N=NC(=O)c3cc(-c4ccc(C)cc4)nc4ccccc34)c2c1 | 139%
O=c1[nH]c2ccccc2cc1CSc1ccc(Nc2nccc(-c3ccc(C(F)(F)F)cc3)n2)cc1 | 31.7%
O=C(CSc1nnc(-c2c[nH]c3ccccc23)n1-c1ccccc1)c1ccc(Cl)cc1 | 69.8%
C#Cc1ccc(S(=O)(=O)Nc2cccc(-c3csc(NC(C)=O)n3)c2)cc1 | 55.7%
C=CC(=O)Nc1nc(-c2cccc(NS(=O)(=O)c3cccc4c(N(C)C)cccc34)c2)cs1 | -75.6% (active)
COc1cc(C2CC(c3ccc(C)cc3)=Nc3c(N)nc(N)nc3N2)ccc1Oc1nc(Nc2ccc(F)cc2)nc(N(C)C)n1 (stereo not given) | 65.4%
O=C(CNc1nc(-c2ccccc2)cs1)Nc1ccc(Br)cc1 | -61.2% (active)
C=C[C@@]12CN3CC[C@]1(O)[C@@](C(=O)OC)(CO2)c1[nH]c2ccccc2c1C3 | 38.4%
COc1ccc(Nc2nc(N)n(Cc3cccc(Br)c3)n2)cc1 | -8.47% (active)
CC1(C)CC[C@]2(C(=O)O)CC[C@]3(C)C(=CC[C@@H]4[C@@]5(C)C/C(=C/c6ccncc6)[C@H](O)C(C)(C)[C@@H]5CC[C@]43C)[C@@H]2C1 | 50.8%
COc1cc(OC(F)(F)F)ccc1C(=O)Nc1sc2c(c1C#N)CCC(=O)C2 | 14.1%
O=C(Nc1ccc(OCc2ccccc2)cc1)Nc1ccc(Cl)c(C(F)(F)F)c1 | -15.9% (active)
COc1ccc(-c2cc(-c3cc(C(=O)c4ccccc4)n4ccc(C)cc34)nc(N)c2C#N)cc1 | 22.4%

SMILES | growth
CCOC(=O)C1=C(N)N(c2ccccc2)C2=C(C(=O)CC(C)(C)C2)C1c1ccccc1OC (stereo not given) | 105%
O=C(N/N=C/c1ccc(-c2cccc([N+](=O)[O-])c2)o1)c1[nH]c2ccc(Br)cc2c1-c1ccccc1 | 30.5%
Cc1cc2c(c(O)c1Br)-c1ncoc1C(=O)[C@]1(C)CC[C@H](C(C)C)[C@H]21 | -24.6% (active)
COc1ccc2nc(Cl)c(-c3cc(-c4ccccc4)nc(=O)[nH]3)cc2c1 | 38.9%
O=c1nc(-c2ccccc2)cc(-c2cc3ccccc3nc2Cl)[nH]1 | 12.9%
CNC(=O)c1cc(-c2ccc(NC(=O)Nc3ccc(C)cc3)cc2)nc2cccnc12 | 104%
CN1C(=O)N(C)C2SC(N/N=C/c3ccc(F)cc3)=NC21 (stereo not given) | 9.3% (active)
CC(=O)c1cc(C(=O)N2c3ccccc3Sc3ccccc32)n2ccc(C)cc12 | 16%
O=C(c1ccc(Cl)cc1)C1[C@H](c2ccccc2Br)[C@@H](c2ccccc2)NC12C(=O)Nc1ccc(Br)cc12 (stereo not given in full) | 54.8%
CC1=C(C(=O)OC(C)C)C(c2ccc(O)cc2)NC(=S)N1 (stereo not given) | 82.7%
CC[C@@]1(O)C(=O)OCc2c1cc1n(c2=O)Cc2c-1nc1cc(F)c(C)c3c1c2[C@@H](N)CC3 | -10.7% (active)
Cc1nn(-c2ccccc2)c2ncn(CC(=O)N/N=C/c3c[nH]c4ccccc34)c(=O)c12 | 99.4%
O=C(CSc1nnc(-c2c[nH]c3ccccc23)n1-c1ccccc1)Nc1ccc(C(=O)/C=C/c2ccccc2Cl)cc1 | 84.4%
OCCCNc1oc(-c2ccccc2)nc1[P+](c1ccccc1)(c1ccccc1)c1ccccc1 | -40.5% (active)
COc1ccc(/C(C)=N/N=C2C(=O)N(C)c3ccc(Br)cc32)cc1S(N)(=O)=O | 29.2%
CN1CCN(c2ccc(Nc3nc(NCCCNC(=O)c4ccccc4)c4sccc4n3)cc2)CC1 | 138%
O=C(NO)c1ccc(CN2CCN(c3nc(-c4ccccc4)c4ccccc4n3)CC2)cc1 | 35.8%
C=CCn1c(SCC(=O)Nc2ccc(C(=O)/C=C/c3ccccc3)cc2)nnc1-c1c[nH]c2ccccc12 | 45.6%
O=C(COc1ccc(NC(=O)Nc2ccc(Cl)cc2)cc1)N=Nc1c(O)[nH]c2ccc([N+](=O)[O-])cc12 | 22.2%
O=C(Nc1ccccc1)Nc1nc2ccccc2s1 | 89.6%
